Assay outcomes (PubChem)
M1 agonist = M1 muscarinic receptor agonism; 64,000 tested, 3% active; B-score at 10 µM; CHO-M1 cells, Fluo-4 calcium fluorescence, agonist mode; hits give high values; AID 626;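 active = fluorescence rise, raw or as B-score row- and column-corrected plate score, outside the 99.7% band of its plate's samples, either direction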
M1 antagonist = blocks the rat M1 muscarinic receptor response to acetylcholine; CHO-M1 cells, Fluo-4 calcium, ACh EC80 antagonist mode; hits give low values; B-score at 10 µM; 64,000 tested, 3.4% active;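 active = calcium fluorescence response, raw or row-and-column corrected B-score, differing from the plate sample mean either way at a set confidence level, mostly lower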
D1 allo mod = allosteric modulators of human D1 dopamine receptor; AID 641; HEK293 D1, CRE-luciferase, dopamine EC30 potentiation; actives deviate in either direction; B-score at 10 µM; P21728; 58,000 tested, 5.9% active;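 active = luminescence count or its row- and column-corrected plate score outside the 99.7% band of the plate's sample wells, on either side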
Target sequence (P21728 whole entry, looked up): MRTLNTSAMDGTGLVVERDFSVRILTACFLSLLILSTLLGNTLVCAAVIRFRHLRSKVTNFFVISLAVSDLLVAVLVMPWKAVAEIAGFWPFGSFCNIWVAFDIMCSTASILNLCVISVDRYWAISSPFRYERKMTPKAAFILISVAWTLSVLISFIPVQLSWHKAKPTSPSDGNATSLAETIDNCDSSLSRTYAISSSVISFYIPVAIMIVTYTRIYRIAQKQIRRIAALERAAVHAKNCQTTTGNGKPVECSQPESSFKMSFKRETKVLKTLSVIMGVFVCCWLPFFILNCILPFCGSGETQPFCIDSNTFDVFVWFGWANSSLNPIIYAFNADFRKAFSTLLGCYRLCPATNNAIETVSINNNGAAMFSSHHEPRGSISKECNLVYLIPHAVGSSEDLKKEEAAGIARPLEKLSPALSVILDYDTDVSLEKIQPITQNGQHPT
mHtt clearance = compounds clearing mutant huntingtin protein. HeLa Exon1htt(103Q)mCFP, aggregate imaging; zero = plate's median compound well. inhibition, % at 1.5 µM. 47,000 tested, 0.42% active. AID 853;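 active = inhibition of aggregate fluorescence above about 70%, also judged a hit by eye on the cell image, limit read from the data, passing the limit was not always enough; inconclusive = no rule stated for this call; inactive = not judged a hit on image review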;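 also: cells exposed to compound for three days before fixation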
WNV protease inh = blocks West Nile virus NS2B-NS3 protease activity; P06935; WNV NS2B-NS3 protease, fluorogenic substrate Ex360/Em465; hits give low values; z-score (concentration not given with the values); 65,000 tested, 0.18% active; AID 577; in the data active = z-score below about -3
Target sequence (P06935 1371-1501 limits assumed): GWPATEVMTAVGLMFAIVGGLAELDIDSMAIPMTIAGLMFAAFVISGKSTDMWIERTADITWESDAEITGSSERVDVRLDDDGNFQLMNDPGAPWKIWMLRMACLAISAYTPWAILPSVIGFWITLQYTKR
Target sequence (P06935 1502-1679 limits assumed): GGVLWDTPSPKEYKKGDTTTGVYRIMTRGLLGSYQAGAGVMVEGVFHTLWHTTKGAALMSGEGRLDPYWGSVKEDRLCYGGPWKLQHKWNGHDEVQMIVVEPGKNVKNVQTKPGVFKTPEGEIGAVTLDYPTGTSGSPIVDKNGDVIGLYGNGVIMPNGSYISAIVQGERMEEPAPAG
M1 ag confirm = rat M1 muscarinic agonism, confirmation. shares compounds with M1 agonist. CHO-M1 cells, Fluo-4 calcium fluorescence, agonist mode; actives lie on both sides. fluorescence change (max-min) at 10 µM. 1,700 tested, 19% active. AID 1488;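 active = fluorescence change differs from the solvent-only DMSO control mean at a set confidence level in both duplicate runs; inconclusive = differs from solvent-only control mean in just one of two runs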;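 also: an EC20 dose of acetylcholine follows compound addition during the same imaging run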
M4 ag counter = counter-screen for M1 agonists: activity at rat M4 receptor; shares compounds with M1 agonist; CHO M4/Gqi5 cells, Fluo-4 calcium fluorescence, agonist mode; actives lie on both sides; fluorescence change (max-min) at 10 µM; 1,700 tested, 9% active;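 active = fluorescence change differing from the plate's solvent-only control wells at 99.7% confidence in both duplicates, whether higher or lower; inconclusive = differs from solvent controls in only one of two duplicates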
M1 antag confirm = confirmation of rat M1 muscarinic receptor antagonists. shares compounds with M1 antagonist. CHO-M1 cells, Fluo-4 calcium, ACh EC80 antagonism; hits give low values. calcium response (max-min fluorescence) at 10 µM. 1,700 tested, 43% active;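 active = calcium response below the same-plate mean of wells given acetylcholine alone at its 80%-effect dose, minus 3 SD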
mGluR4 antag = mGluR4 (human) activity, M1 antagonist secondary assay. 1,700 tested, 0.9% active. fluorescence response (max-min) at 10 µM. shares compounds with M1 antagonist. CHO-mGluR4 calcium flux, Fluo-4 fluorescence, glutamate EC80; hits give low values;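 active = fluorescence response below the plate's average for near-maximal glutamate wells, less 3 SD of those wells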;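 also: raw unnormalized fluorescence span taken in the window right after glutamate addition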
D1 mod confirm = confirmation of human D1 dopamine receptor allosteric modulators; shares compounds with D1 allo mod; HEK293 D1 CRE-luciferase, dopamine EC30 potentiation; hits give high values; luminescence at 10 µM; 2,200 tested, 88% active;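 active = luminescence in either of two replicates above the same-plate mean plus 3 SD of the low-dose dopamine control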
D1 no dopamine = secondary test of D1 modulators: activity without dopamine. shares compounds with D1 allo mod. HEK293 D1 CRE-luciferase, luminescence, no dopamine; hits give high values. luminescence at 10 µM. 1,900 tested, 0.8% active; in the data active = luminescence above about 3900
Isoprot counter = counter-screen for D1 modulators: isoproterenol response in HEK293 cells; shares compounds with D1 allo mod; HEK293 D1 CRE-luciferase, isoproterenol EC30 counter-screen; calls only at 10 µM; 2,200 tested, 63% active;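 active = luminescence in either replicate above plate mean of wells with a partly effective reference agonist dose plus 3 SD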;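 also: isoproterenol raises cAMP through native beta-adrenoceptor Gs so signal bypasses D1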
Hits are given with their value; i = inactive; ? = inconclusive; nt = no result shown; + = active, no number. Hits are enriched below; roughly 8.9% of the tested compounds scored in any of these assays.

SMILES	M1 agonist	M1 antagonist	D1 allo mod	mHtt clearance	WNV protease inh	M1 ag confirm	M4 ag counter	D1 mod confirm	D1 no dopamine	Isoprot counter	others
CCCCn1c(NC(C)=O)c(C#N)c2nc3ccccc3nc21	5.5	i	3.8	nt	i	i	i	11192	i	i
O=C1OCc2ccc(NC(=O)C3CCCCC3)cc21	-3.3	i	7.5	i	i	-36	i	i	i	i
COc1ccc(NC(=O)N(CCC(C)C)C(C)c2ccccn2)c(OC)c1 (stereo not given)	i	i	i	i	i	nt	nt	nt	nt	nt
Cc1ccc(CC2C(=O)N(c3ncccn3)C(=O)C2C)cc1 (stereo not given)	-3.7	-7	i	i	i	i	i	nt	nt	nt	M1 antag confirm=i;mGluR4 antag=i
COc1ccc(S(=O)(=O)N2CCCC(C(=O)NCc3ccco3)C2)cc1Cl (stereo not given)	i	i	i	i	i	nt	nt	nt	nt	nt
CC1(C)CC(=O)c2cc(OCC(=O)NCc3cccnc3)ccc2O1	i	i	i	i	i	nt	nt	nt	nt	nt
N#Cc1c(N)nc(N2CCCC2)c(C#N)c1-c1ccc(Cl)cc1	nt	nt	i	nt	i	nt	nt	nt	nt	nt
Cc1nn(C)c(C)c1S(=O)(=O)N1CCC(C(=O)NCC2COc3ccccc3O2)CC1 (stereo not given)	i	i	i	i	i	nt	nt	nt	nt	nt
CC1CCCCN1C(=O)C12CCC(C)(/C(=N/O)C1)C2(C)C (stereo not given)	i	i	nt	nt	i	nt	nt	nt	nt	nt
COCCSc1nnc(NC(=O)C(C)(C)C)s1	nt	nt	nt	i	nt	nt	nt	nt	nt	nt
CCn1c(SCC(=O)Nc2ccccc2N2CCCCC2)nc2c1c(=O)n(C)c(=O)n2C	2	i	3.9	i	i	i	i	6828	i	i
CN(C)c1ccc2c(c1)OC(N)=C(C#N)C2c1cccc(F)c1 (stereo not given)	20	-3.4	8.8	nt	i	163	120	14124	nt	+
CCOC(=O)c1cn(-c2ccccc2)nc1-c1ccncc1	2.2	i	13	i	i	?	?	20136	i	+
N#Cc1c(-c2cccs2)cc(-c2cccnc2)nc1N	2.8	i	18	i	i	?	i	16780	i	+
N=c1c2c3c(sc2nc2n1CCCCC2)CCCCC3	-3.3	-19	i	nt	i	-24	i	nt	nt	nt	M1 antag confirm=15;mGluR4 antag=i
COc1ccc(-c2cc(=O)oc3c(C)c(O)c(CN(C)C)cc23)cc1	6.4	i	3.6	i	i	i	i	9264	i	i
CCC1=C/C(=C/N(C)c2ccccc2)C(=O)S1	i	i	i	i	i	nt	nt	nt	nt	nt
CCOC(=O)c1c(NC(=O)c2nn(CC)cc2Br)c(C#N)cn1-c1ccccc1	3.1	i	6.7	i	i	i	i	8888	i	+
CC1=C(C(=O)OCC2CCCO2)C(c2ccccc2OC(C)C)C2=C(CC(c3ccco3)CC2=O)N1 (stereo not given)	i	i	i	i	i	nt	nt	nt	nt	nt
CCCCn1c(=NC(=O)c2cccnc2)c(C(=O)OCC)cc2c(=O)n3ccccc3nc21	8.8	i	7	nt	nt	-33	?	11452	i	i
O=C(O)c1cc(-c2ccco2)nc2ccc(Br)cc12	-2.5	-17	i	nt	i	i	i	nt	nt	nt	M1 antag confirm=i;mGluR4 antag=i
COc1ccc(-c2c3c(=O)n(C)c(=O)n(C)c3cn2-c2ccccc2)cc1	2.2	i	6.5	nt	i	?	i	12728	i	i
CCn1nc(NC(=O)c2cccnc2)c2cc3ccccc3nc21	5	i	6.6	i	i	-30	-92	7008	i	+
CC(C)C1Cc2[nH]c(=O)c(C(=O)O)cc2CO1 (stereo not given)	i	i	i	i	i	nt	nt	nt	nt	nt
CCOC(=O)c1ccc(-n2nc(C(F)(F)F)c3c(C)cc(=O)oc32)cc1	nt	nt	nt	i	nt	nt	nt	nt	nt	nt
SMILES	M1 agonist	M1 antagonist	D1 allo mod	mHtt clearance	WNV protease inh	M1 ag confirm	M4 ag counter	D1 mod confirm	D1 no dopamine	Isoprot counter	others
O=C(Nc1cnn(Cc2ccc(Cl)c(Cl)c2)c1)C12CC3CC(CC(C3)C1)C2	nt	nt	nt	i	nt	nt	nt	nt	nt	nt
Cc1cc(NC(=O)c2ccc3c(c2)OCO3)no1	i	i	i	i	i	nt	nt	nt	nt	nt
CCOc1ccc(N(Cc2cc3cc(OC)ccc3[nH]c2=O)C(=O)C2CCCO2)cc1 (stereo not given)	i	i	i	i	i	nt	nt	nt	nt	nt
Cc1ccc(S(=O)(=O)c2cc3c(=O)n4ccccc4nc3n(Cc3ccco3)c2=N)cc1	-2.4	i	5	i	i	i	i	15320	i	+
CCCSc1nc2c(=O)[nH][nH]c(=O)c2n1Cc1ccccc1	nt	nt	nt	i	nt	nt	nt	nt	nt	nt
C=CCn1c(/N=C/c2ccc(N(C)C)cc2)nc2ccccc21	15	i	i	i	i	118	i	nt	nt	nt
Cc1ccc2c(c1)c1nc3ccccc3nc1n2CCN1CCOCC1	7.2	i	7.7	nt	i	i	i	21896	i	+
C=C(C)CN1CCN(c2c(CCC#N)c(C)c(C#N)c3nc4ccccc4n23)CC1	5.7	i	5.4	nt	i	i	i	11364	i	+
CN(C)c1nc(Nc2ccc(Cl)cc2)nc(OCC#N)n1	i	i	i	i	i	nt	nt	nt	nt	nt
COC(=O)c1cc(=O)n(Cc2ccco2)c(=Nc2ccc(F)c(Cl)c2)s1	7.1	i	7.4	i	i	i	i	8744	i	i
Cc1ccccc1OCC(O)Cn1c(SC(C)C)nc2c1c(=O)[nH]c(=O)n2C (stereo not given)	6.9	i	i	nt	i	i	i	nt	nt	nt
COc1ccc2cc(CCNC(=O)C3CCCC3)c(=O)[nH]c2c1	i	i	i	nt	i	nt	nt	nt	nt	nt
CCC(=O)c1ccc(OCC(O)CN2CCN(C(c3ccccc3)c3ccccc3)CC2)cc1 (stereo not given)	nt	nt	nt	i	nt	nt	nt	nt	nt	nt
Clc1ccccc1OCCCCN1CCCC1	i	-1.7	i	i	i	nt	nt	nt	nt	nt	M1 antag confirm=i;mGluR4 antag=i
CCCc1nc(NCc2ccccn2)c2nnn(Cc3ccccc3F)c2n1	nt	nt	nt	i	nt	nt	nt	nt	nt	nt
Cn1c(C(=O)N2CCN(c3ccc(Cl)cc3)CC2)cc2c(=O)n(C)c3ccccc3c21	i	i	i	nt	i	nt	nt	nt	nt	nt
CCCN1CCN(CCCNC(=O)c2cc3c(=O)n(C)c4ccccc4c3n2C)CC1	-3.1	-4.3	i	i	i	?	i	nt	nt	nt	M1 antag confirm=i;mGluR4 antag=i
